Data: PubChem BioAssay (NCATS)
Records with an inconclusive call do not appear. The source made the active and inactive calls. The call rests on the fitted dose curve; in most records, active means well fitted curve in the direction sought with a large enough effect; inconclusive means small, poorly fitted or top-dose-only effect, or another doubt; inactive means no such curve, though single readings can be large; an effect the other way counts as inactive or inconclusive.

Legend:
[1] = molecular target: Glutathione peroxidase 1 (Homo sapiens) (UniProt P07203); test: Primary qHTS Assay for Inhibitors of Recombinant Selenoprotein Glutathione Peroxidase 1 (GPX1) (AID 1845191); further: nearly all actives have a fitted effect of over 65% in size
Method in brief: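 GR-coupled readout: NADPH consumption tracked by fluorescence, ex 340/em 450 nm, at t=0 and after 15 min at RT. Final mix 10 nM GPX1, 1 mM GSH, 0.5 mM CHP, 0.5 mM NADPH, 100 nM GR, 0.01% BSA, following 30 min enzyme–compound preincubation.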

[2] = molecular target: Phospholipid hydroperoxide glutathione peroxidase GPX4 (Homo sapiens) (UniProt P36969); test: Primary qHTS Assay for Inhibitors of Recombinant Selenoprotein Glutathione Peroxidase 4 (GPX4) (AID 1845192); further: nearly all actives have a fitted effect of over 65% in size
Method in brief: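 Steps: GPX4 plus compound, 30 min RT; add GR/GSH/NADPH master mix; start with cumene hydroperoxide; read 340/450 nm fluorescence at 0 and 15 min. Finals were 200 nM GPX4, 1 mM GSH, 0.5 mM CHP, 0.5 mM NADPH, 100 nM GR.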

[3] = molecular target: Luciferin 4-monooxygenase (Photinus pyralis) (UniProt P08659); test: Primary firefly luciferase (FLuc) qHTS assay for identification of artifact compounds. (AID 1845220); further: nearly all actives have a fitted effect of over 60% in size
Method in brief: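 Enzymatic FLuc inhibition assay: compounds pre-exposed to luciferin/ATP (10 uM each) for 15 min, then purified P. pyralis enzyme at 10 nM added. Read-out: luminescence at 5 min.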

[4] = Primary fluorescence-based thiol-reactive (MSTI) qHTS assay for identification of artifact compounds. (AID 1845221);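 further: series mostly up to about 54 µM; thiol-reactive compounds lower the probe fluorescence signal; nearly all actives have a fitted effect of over 65% in size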
Method in brief: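 Thiol-reactive compounds detected by quenching of 4 uM MSTI fluorescence (525/598 nm) after 1 h room-temperature dark incubation in PBS pH 7.4, 2% DMSO. qHTS titration; percent inhibition Hill-fitted against Acetyl-MSTI/MSTI controls.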

[5] = system: Nanoluciferase (engineered Oplophorus gracilirostris luciferase); test: Primary Nanoluciferase (NLuc) qHTS assay for identification of artifact compounds. (AID 1845222);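 further: NLuc secreted into diluted conditioned medium of S16 cells; series mostly up to about 54 µM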
Method in brief: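 S16 cell supernatant NLuc, 1:55; cpds qHTS; 15 min RT dark; Nano-Glo substrate 1:100, 5 min; luminescence; Hill fit of % inhibition.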

[6] = Primary redox qHTS assay for identification of artifact compounds. (AID 1845223)
Method in brief: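 Redox-cycling detection via DTT (250 uM final) oxidation coupled to Amplex Red (25 uM)/HRP (250 mU/mL) in HBSS. 15 min preincubation plus 30 min after DTT, room temperature. Ex/Em 525/598 nm; 4-parameter Hill fit against DMSO and 10 uM DA3003.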

Measured: Potency

Sequence of Glutathione peroxidase 1 (Homo sapiens) (P07203 whole entry, looked up): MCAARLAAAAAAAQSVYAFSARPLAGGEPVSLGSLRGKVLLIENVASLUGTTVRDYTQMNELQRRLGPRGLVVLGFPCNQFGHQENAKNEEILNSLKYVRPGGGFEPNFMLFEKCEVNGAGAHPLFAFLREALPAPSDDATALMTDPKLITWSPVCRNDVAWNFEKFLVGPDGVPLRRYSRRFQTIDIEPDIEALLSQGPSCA
Sequence of Phospholipid hydroperoxide glutathione peroxidase GPX4 (Homo sapiens) (P36969 whole entry, looked up): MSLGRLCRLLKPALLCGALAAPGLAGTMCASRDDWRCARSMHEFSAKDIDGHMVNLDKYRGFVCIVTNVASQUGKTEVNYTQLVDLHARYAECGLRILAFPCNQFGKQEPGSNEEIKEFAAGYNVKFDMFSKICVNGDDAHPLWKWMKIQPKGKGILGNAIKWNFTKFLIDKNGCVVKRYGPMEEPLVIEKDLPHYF

OC(c1ccc(-c2ccc(CN3CCN(Cc4ccncc4)CC3)cc2)c(F)c1)(C(F)(F)F)C(F)(F)F
inactive: all assays above

Cc1c(C(=O)Nc2ccc(N3CCC(N4CCOCC4)CC3)c(C#N)c2)cnn1-c1ccc(Cl)cc1
inactive: all assays above

CCCC(CCC)C(=O)Nc1ccn([C@@H]2O[C@H](CO)[C@@H](O)C2(F)F)c(=O)n1
inactive: all assays above

COC1=CC(=O)O/C1=C(/OC)[C@@H]1O[C@H]1c1ccccc1
inactive: all assays above

C/C=C/C1=CC2=C(CO1)C(=O)C(C)(OC(=O)c1c(C)cc(O)cc1OC)C(O)C2 (stereo not drawn)
inactive: all assays above

CNCc1cc(-c2ccccc2F)n(S(=O)(=O)c2cccnc2)c1
inactive: all assays above

Cc1cccc(C#Cc2cc(F)cc(C#N)c2)n1
inactive: all assays above

Cn1c(=O)c(F)c(Nc2ccc(I)cc2F)c2c(=O)n(CC(O)CO)cnc21 (stereo not drawn)
inactive: all assays above

O=C(NCc1ccc(OC(F)(F)F)cc1)C1c2c(F)cccc2C(=O)N1CCc1ccccn1 (stereo not drawn)
inactive: all assays above

O=C(Nc1ccccc1)c1ccc(Nc2nnc(-c3ccc(O)cc3)c3ccccc23)cc1
inactive: all assays above

CCC(CC)(NC(=O)C(C)C)C(=O)N[C@@H](CCCN=C(N)N)C(=O)NC1(C(=O)NC(c2ccc(F)cc2)c2ccc(F)cc2)CCCC1
inactive: all assays above

CCNc1nc(Nc2cc(F)c(C(=O)N3CCOCC3)cc2OC)ncc1C(F)(F)F
inactive: all assays above

O=C1Nc2nc(-c3c(O)cccc3OCC3CC3)cc([C@@H]3CCCNC3)c2CO1
inactive: all assays above
